# Measurements as given in the supplement of paper PMC10338343.
# ± gives the standard deviation.
# Test system: MILI (PIWIL2) piRISC loaded with L1MC piRNA (26 nt)
# Experiment: pre-steady-state target cleavage rate (min^-1); guide: L1MC piRNA 5'p-UAACUAAAUACUAUGCAAGCUGUAGG; MIWI and MILI are mouse PIWI proteins and EfPiwi is from a freshwater sponge; tags in brackets are library labels; higher = faster piRNA-guided slicing of the target
# Conditions: auxiliary factor: 500 nM mouse GTSF1
# Description: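 Cleave-'n-Seq: a library of target RNAs (target site embedded in constant flanks, ACAGCATTCCGCGTTAGTGATATCCG... 5' flank; DNA-blocked outside the site) at 0.1 nM was incubated with 1 nM active mouse MILI or MIWI piRISC (synthetic 5'-monophosphorylated piRNA guide) with or without 500 nM mouse GTSF1 at 33 °C for 1 min to 16 h. Uncleaved targets were sequenced and normalised to non-target controls, and the pooled three trials were fitted to a burst-and-steady-state model to give the pre-steady-state cleavage rate (min^-1; k3 is constrained to at most 1e-4). Sequence is the target site only; target names encode pairing extent (gX:gY) and contiguous / 1-mismatch / 2-mismatch / bulge geometry. Fits with R² ≤ 0 are excluded.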
row,Sequence,pre-steady-state target cleavage rate
1,UCCUGGAUGAGCUAGCAUAGUAUAUAGUUA,0.242 ± 0.034
2,UCCUCCUACAGGUUCCAUAGUAUUUAGUUA,0.0813 ± 0.027
3,UCCUGGAUGUGCUCGCAUAGUAUUUAGUUA,0.155 ± 0.018
4,UCCUGGAACAGCUUGCAUAGUAUUUGAGUUA,0.209 ± 0.035
5,UCCUGGAUGUCCUUGCAUAGUAUGUUAGUUA,0.0434 ± 0.0088
6,UCCUCCUACAGCUUCGUUAGUAUUUAGAAA,0.0202 ± 0.0065
7,UCCUGGAUGUGCAUGCAUAGUAUUAAGUUA,0.122 ± 0.017
8,UCCUGGAACAGCUUGCUUAGUAUUUAGAUA,0.176 ± 0.017
9,UCCUGCUACAGGAAGCAUAGUAUUUACAAA,0.0258 ± 0.008
10,UCCUCCUACAGCUAGGAUAGUAUUUAGUUA,0.276 ± 0.015
11,UCCUGGAUGUCCUUGCAUAUUAUUUAGUUA,0.038 ± 0.011
12,UCCUGGAUGUCGAUGCAUCGUAUUUAGUUA,0.0238 ± 0.0073
13,UCCUGGAAGUCCUUGCAUAGUAUUUAGUUA,0.159 ± 0.018
14,UCCUCCUACAGCAUGCAAAGUAUUUAGUUA,0.161 ± 0.015
15,UCCUGGAUCAGCUUGCAAAGUAUAUAGUUA,0.104 ± 0.012
16,UCCUCCUACAGCUUGCAAUGUAUUUACAAA,0.0431 ± 0.011
17,UCCUGCUACAGCUUGCAUAGUAGUUAGUUA,0.127 ± 0.03
18,UCCUCGUACAGCUUGCAUAGUAUUUAGUUA,0.32 ± 0.015
19,UCCUCCAUGAGCUUGCAUAGUAUUUAGUAA,0.169 ± 0.018
20,UCCUGGUCCAGCUUGCAUAGUAUUUAGUUA,0.232 ± 0.02
21,UCCUGGUACAGCUUGGAUACUAUUUAGUUA,0.153 ± 0.059
22,UCCUGCAACAGCUUGCAUAGUAUUUUGUUA,0.179 ± 0.023
23,UCCUGGAUCAGCUCUGCAUAGUAUUUAGUUA,0.246 ± 0.024
24,UCCUGCUACAGCUUGCAAUCUAUUUAGUUA,0.0303 ± 0.0068

# Same assay, conditions: auxiliary factor: none (no GTSF1)
row,Sequence,pre-steady-state target cleavage rate
1,UCCUGGAUGAGCUAGCAUAGUAUAUAGUUA,0.0046 ± 0.0022
2,UCCUGGAUGUGCUCGCAUAGUAUUUAGUUA,0.00981 ± 0.0026
3,UCCUGGAACAGCUUGCAUAGUAUUUGAGUUA,0.00299 ± 0.003
4,UCCUGGAUGUCCUUGCAUAGUAUGUUAGUUA,0.00471 ± 0.0025
5,UCCUGGAUGUGCAUGCAUAGUAUUAAGUUA,0.00463 ± 0.0027
6,UCCUCCUACAGCUAGGAUAGUAUUUAGUUA,0.00685 ± 0.0019
7,UCCUGGAUGUCCUUGCAUAUUAUUUAGUUA,0.0028 ± 0.0027
8,UCCUGGAUGUCGAUGCAUCGUAUUUAGUUA,0.00865 ± 0.0025
9,UCCUGGAAGUCCUUGCAUAGUAUUUAGUUA,0.00649 ± 0.0018
10,UCCUCCUACAGCAUGCAAAGUAUUUAGUUA,0.00732 ± 0.0021
11,UCCUGGAUCAGCUUGCAAAGUAUAUAGUUA,0.00771 ± 0.0027
12,UCCUGCUACAGCUUGCAUAGUAGUUAGUUA,0.00253 ± 0.0025
13,UCCUCGUACAGCUUGCAUAGUAUUUAGUUA,0.0108 ± 0.0022
14,UCCUCCAUGAGCUUGCAUAGUAUUUAGUAA,0.00406 ± 0.0021
15,UCCUGGUCCAGCUUGCAUAGUAUUUAGUUA,0.0129 ± 0.0037
16,UCCUGGAUCAGCUCUGCAUAGUAUUUAGUUA,0.00786 ± 0.0034
17,UCCUGCUACAGCUUGCAAUCUAUUUAGUUA,0.00243 ± 0.0019
